± gives the standard deviation of the averaged measurements. The full ranking holds about 25,000 sequences; the median of “ln(normalized median fluorescence intensity)” is about 10, and the highest 2% start at about 12. Many of the other results were omitted from the sample, so the highest values are more common in it than they were.
What follows are sequences tested on PfAP2-G AP2 domain (GST-tagged) (assay: gcPBM binding intensity (ln(normalized median fluorescence intensity)); higher = stronger DNA binding).
Summary of the method: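 Binding of GST-tagged P. falciparum DNA-binding domains, expressed in E. coli and used at about 25 μg on average, was carried out for 1 h in 1× PBS containing 1% milk, 0.2 mg/ml BSA, 0.5% salmon testes DNA and 0.03% Triton X-100. The target was an Agilent 4 × 180k array of primer-extended double-stranded 36-bp intergenic genomic probes plus negative controls, read with Alexa488 anti-GST antibody at 488 nm. Binding intensity is the highest Masliner-normalised natural-log median intensity across replicate spots of either probe orientation.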

Sequence | gcPBM binding intensity (ln)
TTTCTTTTTGTTCGTGTACACACATGAAATTTATAA [CACACA_site8466] | 11.6 ± 0.86
CATATAATAAATAATACACACATATTGGAAATATAT [CACACA_site3212] | 9.98 ± 0.057
ATGTTTGATGCTACACGTACACACCTTGCAAATATT [XGTACX_site1644] | 11.6 ± 1
CTATTTTTTGTATAAACATGCATATAGTAGATATGG [TGCATGCA_site670] | 10.1 ± 0.23
CCCTCAACGAATTTGAGTACACATTTTAAATGATAT [XGTACX_site7763] | 11.7 ± 1.1
TTGGGCATAATGTCATGTACACAAATAATTCTTTAT [XGTACX_site861] | 11.5 ± 1
AAAAATATATAAACACGTACACACACATATATGTAT [XGTACX_site7436] | 11.6 ± 0.88
TATATCTGTTTATATTGTACACATATATATATATAT [XGTACX_site714] | 11.4 ± 0.93
TTGTTTAAGTCACGAACACACATATATCATCAATTT [CACACA_site986] | 10.11 ± 0.071
TCTGTAGTTTTTTACAGTACTTTTAGGTAATACATA [XGTACX_site7417] | 11 ± 0.79
AATAAATATATGTACACACACAAATATATACATATC [CACACA_site1903] | 11.3 ± 0.63
CCCATATTATAGGTGTGTACATAAAAGTATATATAA [XGTACX_site3629] | 11.6 ± 0.95
TGTTATTATTTGTACACACACATATAGATCCTTGTT [CACACA_site7667] | 11.3 ± 0.83
ATATATATCGGACACACACACATGTTTTAAAACTAT [CACACA_site4218] | 10.9 ± 0.64
AAAAATAAATATATATGTACACATATGTATACAATA [XGTACX_site4692] | 11.6 ± 0.97
GTTGTTATATAAAGGAGTACATAATAACACAAATAT [XGTACX_site615] | 11.7 ± 1.2
TATATTTATACAATATGTACATATTATATATATATA [XGTACX_site3098] | 11 ± 0.59
CCTTTCTATTGAAAATGTACATATATATTATTATAT [XGTACX_site5527] | 11.1 ± 0.71
ATAGCCAAAAATCATGCACACCTAAAAAAAAAAAAA [CACACA_site8826] | 10.1 ± 0.6
AAAAAAAAATTAAACATACACACGTTACTATTTTTA [CACACA_site1687] | 9.64 ± 0.26
GCACTCGTAAAAAGCACACATATAAAAACATTTATA [CACACA_site322] | 10.2 ± 0.26
GATAATGAATGATGCACACTAAAAATATTCTACAAC [CACACA_site3622] | 10.185 ± 0.007
TATATATATATATATTGTACATATATTATTATATAT [XGTACX_site7447] | 10.9 ± 0.53

Sequence | gcPBM binding intensity (ln)
ATATATATATATAGTAGTACTCTCTCTGTATATATA [XGTACX_site3754] | 11.3 ± 0.75
ATAACACAAAAAGGGGGTACAATAAAAAAAAAAAAA [XGTACX_site1652] | 11.5 ± 0.98
TTTAAAAATTAATTCTGTACACATTTTTATTATATT [XGTACX_site4212] | 11.5 ± 0.81
ATTTAAGTAGTACATACACACACATATACAAAAAGA [CACACA_site9317] | 11.7 ± 1.3
TAACAATAACTTTATACACACATAATATAAATATAT [CACACA_site7635] | 9.87 ± 0.014
TATATCATAAAAAATTGTACATATATATATTATATA [XGTACX_site6726] | 11 ± 0.69
AAATGCGCCATGTGTACACATATATATATATATATA [CACACA_site4649] | 11.5 ± 0.88
CATATTGGTATGCTCATGCACTTTTATTTTGTTATT [GTGCAC_site9553] | 10.2 ± 0.13
AAAATTAAAATACGTACACACCTTATCTTTTTGGCT [CACACA_site4311] | 11.7 ± 1.1
TATGTATATATATAAAGTACGCAAATTTATAATAAG [XGTACX_site8744] | 11.5 ± 0.98
TTTTTTTTTTTGTGAGTGCACGTATGAAGAGAAAAA | 10.9 ± 0.8
GTATTATCTGCTTTTTGTACACATATATTTAAAAAA [XGTACX_site7603] | 11.4 ± 0.95
CTATACATATTATATAGTACTTTATTATTATGACTA [XGTACX_site1382] | 10.8 ± 0.45
AGATATTTTTCTTAAGTACACACTAATTAGAAACTA [CACACA_site7897] | 11.3 ± 0.93
CGAAACCATATGTACACACACATATATAAATATGTA [CACACA_site7082] | 11.3 ± 0.88
TTTTTTAATAAATGGTGTACATATTTTTTTTATACT [XGTACX_site8584] | 11.8 ± 0.87
TGTAAATATAAATGTAATAAATATGTAAAAATAAAT [XGTACX_negctrl_site171] | 9.79 ± 0.13
TATTTTTTTTTTATATGTACATAATTTCAAATAAAT [XGTACX_site7747] | 11.4 ± 0.83
AATAAATATTCATTTTGTACATATTTTTCGTATATG [XGTACX_site6104] | 10.9 ± 0.57
ATAATTATAAAATAAACACACATATATATTTATATG [CACACA_site440] | 9.98 ± 0.16
AAGAAAAAACAAACATGTACACATAATTTAGTTTTT [XGTACX_site3121] | 11.4 ± 0.89
ATATAAATGAATATATGTACATATATATATATATAT [XGTACX_site6361] | 11.2 ± 0.52
ATAAATACATTAAAATGTACATAAAAATATTACTGG [XGTACX_site1484] | 11.2 ± 0.67

Sequence | gcPBM binding intensity (ln)
TATTATAATATTTATACACACATAATTTTGATAAAT [CACACA_site583] | 9.95 ± 0.16
ATTTTTTCTGTCTTAATTGGACCCACTGCAAATGGG [CACACA_negctrl_site1158] | 10.9 ± 0.54
CATATTTTCTTGTGTACACATTTATTTTATACTATA [CACACA_site6032] | 11.7 ± 0.97
AAAAATGTGCACACGCGTACACACAAAAAAAGAAAA [XGTACX_site4097] | 11.5 ± 0.79
AATGTACAAATACGTACACACATATATATATATATA [CACACA_site1542] | 11.6 ± 0.93
TCCCACTGTTATATTGAAAAAAAAAAAAAAAAAAAA [TGCATGCA_negctrl_site288] | 9.82 ± 0.5
TAAAGTAAAGACATACTTATTTTCCATCCACTTCTT [CACACA_negctrl_site1288] | 10 ± 0.18
ACAGACGTTCAAAGGTGTACGCAAAATGAATAATAT [XGTACX_site7565] | 11.6 ± 1
TAAAAATAATATATTTGTACATATGTGTATACATAA [XGTACX_site741] | 10.7 ± 0.38
TACAAAATAACTAGCACACATATGTATAAACATATA [CACACA_site5948] | 10.1 ± 0.17
AATTTGTTATGTATATGTACATAAATAGATATATGA [XGTACX_site3930] | 11.2 ± 0.7
ATATATATATATATTTGTACGTATTATGTATTTTTT [XGTACX_site3530] | 11.5 ± 0.98
AATATATATATGTGTACACATCCAAAATAGGCATAC [CACACA_site5705] | 11.7 ± 1.1
AGCTCATGCAGGTGTACACAAAAAGAAAAAAAATAA [CACACA_site4828] | 11.7 ± 0.86
AAAAAAAAAAAAAAAGTACACACTTTTGCGTACATG [CACACA_site3097] | 12.3 ± 1.4
GTGTTTTTATTATTTTGTACACATATATTTAATATT [XGTACX_site2109] | 11.5 ± 0.87
TTTTTTTTTTTTTTTTTTTGTCTTATATATTACGGA [CACACA_negctrl_site322] | 9.64 ± 0.67
AATAGTAATTTGAATACACACAATAATATATTTATA [CACACA_site7055] | 9.96 ± 0.042
TTTTTGTTCTATATGGTGCATGTTTATATTCGTATT | 10.2 ± 0.19
ATAGAACAGAAAAGGCGTACAATAATATGTAAACAA [XGTACX_site2828] | 11.8 ± 1.1
ACTGTAAAAGGATTTACACACATATTTACATTTACA [CACACA_site519] | 10.01 ± 0.021
AAAAATATAATATAATGTACACATAAACAAAAAAAA [XGTACX_site3658] | 11.4 ± 0.84
CCCCCCCACGGACACACACACATACATACCACATAT [CACACA_site5303] | 11.7 ± 0.75

Sequence | gcPBM binding intensity (ln)
TCATATAAATACACGTGTACATATATATATTACAGT [XGTACX_site1954] | 11.5 ± 0.81
CATCCACAAATATGTACACACATATATAAATATGTA [CACACA_site7407] | 11.4 ± 0.93
GTACAAAAAAAGTGTACACAAAGTAAGACTTTAATT [CACACA_site5068] | 11.7 ± 0.83
TATGTTAAAAAAAAATGTACATATGTTTTTGTTAAA [XGTACX_site4754] | 11.2 ± 0.86
AATTTTTGTATTTTTAGTACTTAATTTCAAAATAAC [XGTACX_site4234] | 11.2 ± 0.6
TTTTTTTTTTTATGTGCACACAAAAGATGCTTATAT [CACACA_site2347] | 10.6 ± 0.53
TTTAAAAATTAATTCTGTACACATTTTTATTTTATT [XGTACX_site8] | 11.5 ± 0.8
TTTTATGGAAAGTGTTGTACATATTTTTGTATATGT [XGTACX_site7356] | 11.4 ± 0.76
AAAAAAAAAAAAAAAAGTACACAGTAGAATTAAATG [XGTACX_site1843] | 11.7 ± 0.92
GGATAAGAAAAGAAGTGTACATATATATATATATAT [XGTACX_site8290] | 11.2 ± 0.68
AAAAGAACAATGAAGTGTACTAATAATTATTTATGT [XGTACX_site6649] | 11.3 ± 0.79
TTGGATGATTAAGGGGGACACACGTTTATATATTTA [CACACA_site338] | 11.4 ± 0.79
AAAAAAAATTAGGAAACATGCATGTCCCGATAAATA [TGCATGCA_site149] | 10.28 ± 0.049
AATATATATATTTAAGTGCATAATATTGTAATATTA | 9.91 ± 0.028
AAAAATTACCCTTGTGTACACATATATTATCTGTAT [CACACA_site4513] | 11.6 ± 0.95
ATATTTATTTATTTATGTACGCACACAGTTGATATT [XGTACX_site5808] | 11.7 ± 1
TGGAATAATACGCGTACACACATATAAATATTAATA [CACACA_site6211] | 11.7 ± 0.91
AAAATTTTTCTTAAAGCATGCACAATTAAGAAGACG [TGCATGCA_site883] | 10.2 ± 0.13
AAATTACTTTCACAGTGTACTTGGAAAAAAAAAAGA [XGTACX_site1046] | 11.3 ± 0.8
TAAATTATAATATGCACACAAAATGTTATATTAAAA [CACACA_site376] | 9.97 ± 0.26
